Sampled rows, rich in hits. Any-hit rate of the full collection: about 4%.
NALP1 inh – blocks the NALP1 inflammasome reconstituted in yeast; S. cerevisiae NALP1/ASC/caspase-1 growth, X-gal OD620, 72 h; inhibition, % at 10 µM; 0.61% of 280,000 active; AID 2071; in the data active means inhibition mostly above about 24%, no sharp cut-off; inactive means mostly below about 32%
tim23-1 inh – growth inhibitors of tim23-1 mutant yeast; S. cerevisiae tim23-1 growth, BacTiter-Glo luminescence, 24 h; inhibition, % at 20 µM; 1.3% of 330,000 active;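 active means growth inhibition of the mutant yeast at or above 50%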;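 further: temperature-sensitive mutant grown at 25 °C; plate controls were DMSO-treated mutant yeast for no effect and medium wells lacking yeast for full effect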
TIM10 inh – inhibits growth of TIM10 yeast strain | S. cerevisiae TIM10 strain growth, BacTiter-Glo luminescence, 24 h | inhibition, % at 10 µM | 1.4% of 330,000 active | AID 463195;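 active means inhibition of 40% or more at the single tested concentration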;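 further: wild-type TIM10 isogenic control strain grown at permissive 25 °C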
NLRP3 yeast inh – blocks the NALP3 inflammasome reconstituted in yeast. Yeast reconstituted NLRP3/ASC/caspase-1, beta-gal luminescence, 24 h. inhibition, % at 10 µM. 0.39% of 330,000 active. AID 2825;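 active means inhibition of 50% or more; inactive means inhibition below 50%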;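 further: plate controls were induced DMSO wells for no effect and uninduced yeast grown without galactose for full effect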
tim10-1 inh – growth inhibitors of tim10-1 mutant yeast. AID 463190. inhibition, % at 20 µM. S. cerevisiae tim10-1 ts strain growth, BacTiter-Glo, 24 h. 2.2% of 330,000 active;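 active means inhibition of at least 40%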;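 further: mutant grown at 25 °C; 0% = DMSO wells with yeast and 100% = wells holding no yeast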
tim23-1 confirm – tim23-1 yeast growth inhibition, confirmed | 83% of 4,400 active | inhibition, % at 20 µM | shares compounds with tim23-1 inh | S. cerevisiae tim23-1 growth, BacTiter-Glo luminescence, 24 h | AID 463218;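 active means inhibition above about 39% in either of two replicate wells at 20 µM, limit read from the data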;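 further: temperature-sensitive tim23-1 mutant grown at 25 °C; 0% = DMSO wells with yeast and 100% = medium wells without yeast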
* marks the source's active call; other numbers are inactive results; · = no result given.

SMILES	NALP1 inh	tim23-1 inh	TIM10 inh	NLRP3 yeast inh	tim10-1 inh	tim23-1 confirm
Cc1cccc(C(=O)O/N=C(\N)c2ccc(Br)cc2)c1	-1	96*	12	13	7	51*
CN(C)c1ccc(/C=N/NC(=O)c2sccc2-n2cccc2)cc1	-1	18	11	14	11	·
CC(=O)NC(c1ccc(C(C)C)cc1)c1ccc2cccnc2c1O (centres undefined)	-12	58*	-30	18	9	60*
CS(=O)(=O)N1CCN(c2ccc(NC(=S)NC(=O)c3cccs3)cc2)CC1	-2	1	5	10	-9	·
CN(C)C(=O)CCc1ccc2c3c([nH]c2c1)[C@]1(CCC2CCCC2)[C@@H](C(=O)N2CCOCC2)C[C@H](CC(=O)NCCc2ccccn2)C(=O)N1CC3	·	33	-6	·	18	·
CCn1cc(Br)c(C(=O)Nc2cccc(Cl)c2)n1	23	59*	29	20	29	52*
O=C(CCSc1ccc(Cl)cc1)NC12CC3CC(CC(C3)C1)C2	-19	52*	40	-11	38	46*
CCN(C(=O)C(C)OC(=O)CCCNC(=O)c1ccc(Cl)cc1)c1ccccc1 (centres undefined)	·	11	0	11	21	·
CN(Cc1ccccc1)c1nc(N)c([N+](=O)[O-])c(Nc2cccc(F)c2)n1	-2	1	-5	20	27	·
O=C(Nc1ccccc1-c1nnn(CC(=O)N2CCCc3ccccc32)n1)c1ccc(Cl)cc1	-22	56*	27	5	24	26
Cc1cccc(Nc2cc(C)nc3ccccc23)c1	3	-5	-6	18	-15	·
O=C(NC(=S)Nc1ccccc1N1CCOCC1)c1ccco1	24	55*	33	-34	39	38
O=C(Nc1cccc(NC(=O)c2ccc(-c3cccc(Br)c3)o2)c1)c1ccco1	4	60*	19	17	-47	43*
O=[N+]([O-])c1ccc2[nH]nc(-c3ccccc3)c2c1	28	59*	35	41	37	33
CC(NC(=O)COC(=O)c1ccc([N+](=O)[O-])s1)c1ccccc1 (centres undefined)	41	10	20	13	18	·
COc1ccccc1-c1ccc(SCc2ccc(F)cc2)nn1	4	21	-6	35	17	·
COc1cc(OC)cc(C(=O)Nc2ccc(Nc3ccccc3)cc2)c1	18	72*	23	28	-10	59*
COc1ccc(N(CC(=O)Nc2ccc(C)c(F)c2)S(=O)(=O)c2c(C)noc2C)cc1	8	6	14	-3	12	·
C/C(CCc1oc2c(Br)cc(Br)cc2c1-c1ccc(C)o1)=N\O	4	58*	36	-5	32	29
CCOc1ccc2nc(NCCNC(=O)c3cc(OC)c(OC)c(OC)c3)c(C#N)cc2c1	4	10	16	4	8	·
CC(=O)NC1=C(C#N)C(c2ccccc2)c2c(ccc3ccccc23)O1 (centres undefined)	4	19	5	-7	28	·
Cc1ccc(N/C=C/C(=O)c2cccs2)cc1	-3	56*	13	16	-12	57*
COc1ccc(NCc2ccc([N+](=O)[O-])s2)cc1	62*	58*	29	16	20	69*
O=C(c1ccc(F)cc1)N(C(=O)c1ccc(F)cc1)c1ncccn1	-6	55*	33	-7	32	47*
CCOc1cc(/C=N/NC(=O)c2cccnc2)ccc1OCC(=O)N(C)C	10	3	13	16	11	·
SMILES	NALP1 inh	tim23-1 inh	TIM10 inh	NLRP3 yeast inh	tim10-1 inh	tim23-1 confirm
O=C(/C=C\Nc1cccc(F)c1)c1cccs1	56	53*	24	33	8	51*
COc1cc(/C=C2\OC(=O)c3c(OC)cccc32)ccc1O	26	53*	28	31	35	48*
CCCCN(CC)c1nc(N)c2c(N)nc(OCC)cc2c1C#N	-6	56*	13	-11	23	44*
CC(=O)NC(c1ccc(C)cc1)c1cc(Cl)c2cccnc2c1O (centres undefined)	14	62*	-2	48	-3	68*
COc1ccccc1C(=O)COC(=O)Cc1c[nH]c2ccccc12	·	23	13	32	18	·
NS(=O)(=O)c1ccc(NC(=S)NCCc2ccccc2)cc1	-10	-1	-5	15	-1	·
COc1cccc(-c2c(C#N)c(N)nc3c2c(C)nn3-c2ccccc2)c1O	12	51*	10	6	17	27
O=C(CN1CCOCC1)N/N=C/c1ccco1	-4	3	5	14	2	·
Cc1ccc(S(=O)(=O)N(C)C)cc1NC(=O)COC(=O)/C(=C/c1ccc(F)cc1)c1cccs1	41	16	9	13	35	·
O=C(Oc1ccc(Cl)c2cccnc12)c1ccco1	-10	52*	23	18	27	46*
COc1ccc(C2CC(=O)Oc3cc(O)ccc32)cc1 (centres undefined)	·	57*	7	·	2	46*
O=C(NCc1ccccc1)C(c1ccncc1)N(C(=O)c1csnn1)C1CC1 (centres undefined)	12	-2	3	9	10	·
CCCC(=O)n1nc(-c2ccco2)nc1SCc1ccccc1	6	54*	36	-2	35	52*
Cc1ccc(/C=N/NC(=O)c2ccncc2)s1	8	3	-15	-3	-9	·
Cc1sc(NC(=O)c2ccco2)nc1-c1ccccc1	57	56*	31	30	35	72*
Cc1cc(NC(=O)COC(=O)C2CC2)ccc1Br	·	11	-5	25	-4	·
Cc1cc(C)n2nc(C(=O)N3CCCC(N4CCN(c5ccccc5C)CC4)C3)cc2n1 (centres undefined)	-95	12	17	16	7	·
COc1ccc2c(c1)C(c1ccc([N+](=O)[O-])cc1)=NNC(c1ccco1)=N2	8	53*	33	33	39	37*
CCn1c(O)c(C(C#N)=C2N=c3ccccc3=N2)c2ccccc21	19	22	16	19	17	·
O=C(NC(=S)Nc1cccc(Cl)c1N1CCCCC1)c1cccs1	-3	53*	38	19	32	-131
CCc1ccc(NC(=O)C2CCCN2C(=O)NC2CCCCC2)cc1 (centres undefined)	7	11	12	7	-16	·
CCNC(=O)COc1ccc(OCc2ccccc2)cc1	-15	4	-4	-35	10	·

High-throughput results (PubChem BioAssay)
